Pf growth 48h: inhibits P. falciparum growth in the first generation, 48 h. P. falciparum luciferase growth in erythrocytes, 48 h. Potency, µM (highest dose often 28.7 µM), most hits filed as inhibitors. hit rate 5.9% among 310,000
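A one-generation exposure of luciferase-tagged malaria parasites in RPMI 1640/Albumax erythrocyte culture, 37 C and 5% CO2. Inhibition is inferred from decreased luminescence after adding detection reagent.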
Pf growth 96h: P. falciparum growth inhibition at 96 hours; P. falciparum luciferase reporter growth, 96 h; Potency, µM (titrated, usually from 28.7 µM), usual class: inhibitors; hit rate 6.9% among 320,000; AID 504834
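Readout is luminescence from an integrated firefly luciferase in P. falciparum. Red cells, 2% hematocrit and 0.05% parasitemia final, were cultured with compound through two parasite generations (96 hours) at 37 C, 5% CO2.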
SARS PLpro yeast: blocks SARS-CoV papain-like protease in a yeast assay; Potency, µM (series often up to 32.9 µM), hits mostly activators; AID 485353; hit rate 0.19% among 330,000; S. cerevisiae expressing SARS-CoV PLpro, growth rescue; calls by dose curve; note: nearly all actives have a fitted effect of over 55% in size
NS1 inh: influenza NS1 inhibition; Potency, µM (titrated, usually from 46.1 µM); hit rate 0.4% among 270,000; AID 2326; calls by dose curve; note: actives are rising curves; nearly all actives have a fitted effect of over 50% in size
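A cell-based growth assay was used: compounds that relieve NS1-induced slow growth of budding yeast raise OD600. Assay medium was yeast nitrogen base with ammonium sulphate and -URA supplement, pH 6.0, with 2% galactose.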
Hits are given with their value; - = inactive; ? = inconclusive; . = no result shown; [ ] = remark or other dose. Shown are actives, neighbours in structure and some others; about 10% of the full set was active somewhere. Unless noted, calls come from the whole dose curve; as a rule, active = well fitted inhibition curve with a large enough effect; inconclusive = small, poorly fitted or top-dose-only effect, or another doubt; inactive = no such curve, though single readings can be large or run the other way.

SMILES | Pf growth 48h | Pf growth 96h | SARS PLpro yeast | NS1 inh
O=S(=O)(CCC1CCCCN1)c1ccccc1 (stereo not drawn) | - | - | - | -
CC(CCc1ccccc1)NS(=O)(=O)c1ccc(Cl)c(C(=O)O)c1 (stereo not drawn) | - | - | - | -
COc1ccccc1Cn1nnc2c(=O)[nH]c(C3CCN(C(=O)c4ccc(F)cc4)CC3)nc21 | 12µM | - | - | -
Cc1ccc(/C=C/S(=O)(=O)NCc2ccc(F)cc2)cc1 | 10.4µM | ? | - | .
O=C(CSc1nc2ccccc2c(=O)n1Cc1ccco1)Nc1cccc(O)c1 | - | 13.1µM | - | -
COc1cc(OC)c2ccc(=O)oc2c1C(CCN1CCCC1)c1ccc2c(c1)OCO2 (stereo not drawn) | ? | ? | - | -
O=C(N1CCOCC1)N1CCN(S(=O)(=O)c2cccc([N+](=O)[O-])c2)CC1 | - | - | . | -
CC(=O)NNC(=S)NC(=O)C(c1ccccc1)c1ccccc1 | 2.08µM | ? | - | -
COc1ccccc1-n1c(SCC(N)=O)nc2sc3c(c2c1=O)CCC3 | - | - | - | -
COc1ccccc1NC(=O)CC(=O)CSc1nnc(-c2ccc(C)cc2)n1C | 12µM | - | - | ?
CCCCCc1cc(=O)oc2c(C(CCN3CCCC(C)C3)c3ccc4c(c3)OCO4)c(OC)cc(OC)c12 (stereo not drawn) | 7.38µM | 4.15µM | - | -
COc1cccc(N2CCN(c3ccc4nnc(CCC(=O)N5CCC(C)CC5)n4n3)CC2)c1 | 8.28µM | - | - | -
O=C1/C(=C\c2cc(Cl)c(O)c(Cl)c2)SC(=S)N1Cc1ccccc1 | ? | ? | - | -
Cc1ccc(C)c(N2CCN(S(=O)(=O)c3ccc4c(c3)CC(=O)N4C)CC2)c1 | 8.28µM | - | - | -
Cc1ccc(S(=O)(=O)N2CC(C)C(=O)CC2C)cc1 (stereo not drawn) | - | ? | - | -
CCOC(=O)[C@@H]1[C@H]2COc3ccccc3[C@@H]2N2C(=O)N(c3cccc(Cl)c3)C(=O)[C@@]12C | - | 10µM | - | -
COc1ccc(C(CNC(=O)c2ccc(-c3nc4ccccc4s3)o2)N2CCCC2)cc1 (stereo not drawn) | 7.38µM | 10.4µM | - | .
CCOC(=O)C1=C(CSc2nc(-c3ccncc3)ccc2C#N)OC(N)=C(C#N)C1c1cccnc1 (stereo not drawn) | 13µM | ? | - | -
CCOCCc1nnc(NC(=O)Cc2c(F)cccc2Cl)s1 | - | - | - | -
O=C1C2CC=CCC2C(=O)N1c1ccc(N2CCN(c3ccccn3)CC2)c([N+](=O)[O-])c1 (stereo not drawn) | - | ? | - | .
N#C/C(=C\c1ccc(-c2ccc(C(=O)O)cc2)o1)C(=O)Nc1ccc(F)cc1 | - | 9.3µM | - | -
NC1CCCCC1N=Cc1c(O)n(CCc2ccc(F)cc2)c(=O)[nH]c1=O (stereo not drawn) | ? | 4.7µM | - | ?
O=C(NCCc1c[nH]c2ccccc12)C(=O)NCC1OCCN1S(=O)(=O)c1ccccc1 (stereo not drawn) | - | - | - | .
O=C(O)COc1ccccc1/C=C1\SC(=Nc2ccc(F)cc2)N(c2ccc(F)cc2)C1=O | 10µM | ? | - | -
CCc1ccc(OCc2ccc(C(=O)NCc3ccccn3)o2)cc1 | ? | 10.4µM | - | -
SMILES | Pf growth 48h | Pf growth 96h | SARS PLpro yeast | NS1 inh
CCn1c2ccccc2c2cc(NC(=O)COC(=O)c3cc(Cl)c(N)cc3OC)ccc21 | - | - | - | -
Cc1cc(Br)cc(/C=N/NC(=O)c2ccc3c(c2)OCO3)c1O | 13µM | 13µM | - | -
CCC(=O)NC(c1cccs1)c1cc(Br)c2cccnc2c1O (stereo not drawn) | 0.93µM | 2.9µM | - | .
COc1ccc(/C=C2/SC(=S)N(Cc3ccccc3)C2=O)cc1O | 8.28µM | ? | - | -
COc1ccc2[nH]c3c(c2c1)CCN1C(=O)N([C@@H](C)C(=O)NCCc2ccc(F)cc2)C(=O)[C@]31C | - | 8.3µM | - | -
O=C(NNc1nc(-c2ccccc2)cs1)c1ccc(F)cc1 | 12µM | 9.3µM | - | .
Cc1nc(N2CCN(S(=O)(=O)c3ccccc3C#N)CC2)c2c(-c3ccccc3)csc2n1 | 10µM | ? | - | .
Oc1ccc(Cl)cc1C1=NNC(c2cc(Br)cc3c2OCOC3)C1 (stereo not drawn) | ? | - | - | -
O=C(O)COc1ccc(/C=C2\SC(=Nc3ccccc3)N(c3ccccc3)C2=O)cc1 | - | - | - | .
CCOC(=O)Cc1nn(CC)c(=O)c2ccccc12 | - | - | - | -
Cc1cccc(CC(C)NC(=O)c2oc3c(F)cccc3c2C)n1 (stereo not drawn) | - | ? | - | -
Cc1nn(-c2ccccc2)c(Cl)c1/C=C1\C(=O)N(C)C(=S)N1C | ? | 13.1µM | - | .
CC(C)(C)C(=O)NC(=S)NNC(=O)C(c1ccccc1)c1ccccc1 | 13.1µM | ? | - | -
CNC(=S)N/N=C/c1cc(C)ccc1C | - | ? | - | .
Cc1onc(-c2c(F)cccc2Cl)c1C(=O)Nc1sc2c(c1C#N)CCC(C(C)(C)C)C2 (stereo not drawn) | 6.6µM | ? | - | -
CC(C(=O)Nc1cc(C(F)(F)F)ccc1N1CCOCC1)N1C(=O)C2CCCCC2C1=O (stereo not drawn) | - | - | - | .
CC(C)(C)c1ccc(C(=O)N2CCC(NC(=O)c3ccccc3)CC2)cc1 | ? | ? | - | -
COc1ccc(-c2cn(Cc3ccc(C(N)=O)cc3)c(CCN)n2)cc1 | - | - | - | .
CCn1nc(CC(=O)O)c2ccccc2c1=O | - | - | - | -
Cc1ccc2oc(=O)n(CC(=O)OC(C)C)c2c1 | - | 10.4µM | - | -
CN(C)C(=O)CSc1nc2ccccc2n1Cc1ccccc1 | - | ? | - | -
CC1=C(C)/C(=N\OC(=O)/C=C/c2ccccc2)C=CC1=O | 10.4µM | ? | - | -
CC(Sc1nnc(COc2ccc([N+](=O)[O-])cc2)n1-c1ccccc1)C(=O)O (stereo not drawn) | - | 9.3µM | - | -
COCCNC(=O)Nc1ccc2nc(-c3cccs3)c(-c3cccs3)nc2c1 | . | ? | -[6.58 µM] | -
Fc1ccc(C2Nc3cccc4cccc(c34)N2)cc1 | ? | - | - | -
SMILES | Pf growth 48h | Pf growth 96h | SARS PLpro yeast | NS1 inh
CCOC(=O)[C@@H]1[C@H]2COc3ccc(Br)cc3[C@@H]2N2C(=O)N(c3ccc(C(F)(F)F)cc3)C(=O)[C@@]12C | ? | 9.3µM | - | -
C=CCSc1cc(C)nc2c(-c3ccccc3)c(C)nn12 | ? | 10µM | - | -
Cn1nc(C(=O)NCc2ccccc2CN2CCCC2)c2ccccc2c1=O | ? | 15µM | - | .
Cc1cnc(NC(=O)c2cc3c(C)nn(Cc4ccccc4Cl)c3s2)s1 | 7.38µM | 13.1µM | - | -
CS(=O)(=O)Nc1ccc(C2=NN(C(=O)CCCC(=O)O)C(c3cccs3)C2)cc1 (stereo not drawn) | - | 1.9µM | - | -
COc1ccc(C)cc1NC(=O)CN1CCCN(S(=O)(=O)c2ccc(Br)cc2)CC1 | - | - | - | -
Cc1ccc(-c2c(C(=O)N/N=C/c3sccc3C)nnn2-c2nonc2N)cc1 | ? | 0.93µM | - | -
Cc1ccc(C)c(C(=O)CCC(=O)NCc2ccc(Cl)cc2)c1 | - | ? | - | .
COc1ccccc1C(CNC(=O)C(C)(C)Oc1ccc(Cl)cc1)N1CCCC1 (stereo not drawn) | 13.1µM | ? | - | .
